Measurements published in PubChem BioAssay (NCATS).
Inconclusive results are not listed. Calls of active or inactive are those of the source. Calls come from the whole dose curve; as a rule, active = well fitted inhibition curve with a large enough effect; inconclusive = small, poorly fitted or top-dose-only effect; inactive = no such curve, though single readings can be large or run the other way.

Assay: Primary qHTS for inhibitors of nuclear receptor binding SET domain protein 2 (NSD2) in an RCH-ACV wild type WT cells (2C) (AID 1645877); note: nearly all actives have a fitted effect of over 70% in size
Conditions: RCH-ACV (leukaemia line) NSD2 WT (2C) viability, CellTiter-Glo, 72 h; series mostly up to 44.9 µM
Potency is the fitted concentration of half-maximal effect.

| Compound | Potency |
| --- | --- |
| CCC(C)(OC(C)=O)C(=O)O[C@H]1[C@H](OC(C)=O)[C@]2(CO)[C@H](O)[C@H](O)[C@]3(C)C(=CCC4[C@@]5(C)CC[C@H](O[C@@H]6O[C@H](C(=O)O)[C@@H](O)[C@H](O[C@@H]7OC[C@H](O)[C@H](O[C@@H]8OC[C@H](O)[C@H](O)[C@H]8O)[C@H]7O)[C@H]6O[C@@H]6O[C@H](CO)[C@@H](O)[C@H](O)[C@H]6O)C(C)(C)C5CC[C@]43C)[C@@H]2CC1(C)C (some centres undefined) | 2.44 µM (active) |
| CO[C@H]1C[C@@H]2CC[C@@H](C)[C@@](O)(O2)C(=O)C(=O)N2CCCC[C@H]2C(=O)O[C@H]([C@@H](C)C[C@@H]2CC[C@@H](O)[C@H](OC)C2)CC(=O)[C@H](C)/C=C(\C)[C@@H](O)[C@@H](OC)C(=O)[C@H](C)C[C@H](C)/C=C/C=C/C=C/1C | 25.8 µM (active) |
| O=C(O)c1ccc(N2C(=O)/C(=C/c3ccc(-c4ccc([N+](=O)[O-])cc4)o3)C=C2c2ccccc2)cc1 | inactive |
| C=C1C(=O)OC[C@@H]1C/C=C(\C)CC1CC(C)C(=O)O1 (some centres undefined) | 23 µM (active) |
